The nature of experiment [1]: BSK_3C_TissueFactor: BioMAP Diversity Plus: 3C Assay for Tissue Factor Biomarker Activity (AID 2282997). As to conditions: BioMAP 3C HUVEC, tissue factor biomarker readout; actives raise or lower the signal. In a few lines:
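In this endothelial system, HUVEC are treated for 24 h and Tissue Factor is assessed by ELISA, normalised to DMSO.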

Experiment [2] is described as follows: BSK_3C_uPAR: BioMAP Diversity Plus: 3C Assay for Urokinase-type plasminogen activator receptor (uPAR) Biomarker Activity (AID 2282998). As to conditions: BioMAP 3C HUVEC, uPAR biomarker ELISA; actives raise or lower the signal. The essentials: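 Cell-surface uPAR on HUVEC (3C system) read by ELISA at 24 h post-treatment, with DMSO as baseline and fitting in both directions. Parallel cultures stained with SRB to flag overt cytotoxicity.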
For orientation: ELISA stands for enzyme-linked immunosorbent assay.

Experiment [3] in a line: BSK_3C_VCAM1: BioMAP Diversity Plus: 3C Assay for Vascular cell adhesion molecule 1 (VCAM1) Biomarker Activity (AID 2282999). As to conditions: BioMAP 3C HUVEC, VCAM1 ELISA, cytokine-stimulated; actives raise or lower the signal. The essentials:
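Activity fitted in both directions relative to DMSO, with ELISA measurement of the surface marker on primary HUVEC (3C) at 24 h post-treatment; parallel SRB staining (0.1% SRB, TCA-fixed, 560 nm) flagged overt cytotoxicity.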

Experiment [4] is described as follows: BSK_4H_Eotaxin3: BioMAP Diversity Plus: 4H Assay for Eotaxin 3 Biomarker Activity (AID 2283000).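 On outcome: CCL26 protein level quantified by ELISA in parallel with SRB cytotoxicity check.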 As to conditions: primary human endothelial cells (HUVEC); actives raise or lower the signal. In a few lines: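 ELISA quantitation of CCL26 (Eotaxin-3) protein from chemically dosed human vascular endothelial cells at 24 h; increases and decreases both scored relative to DMSO-treated baseline.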

Read-out in experiment [5]: Intercellular Adhesion Molecule 1 (ICAM1), ICAM1 (gene 3383)
Kind of experiment: BSK_3C_ICAM1: BioMAP Diversity Plus: 3C Assay for Intercellular Adhesion Molecule 1 (ICAM1) Biomarker Activity (AID 2283003). As to conditions: primary human endothelial cells (HUVEC); actives raise or lower the signal. The essentials:
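ELISA readout of ICAM1 in human umbilical vein endothelial cells in the 3C system, taken 24 h post-dose. Gain or loss of signal versus DMSO was fitted in both directions, with SRB total-protein staining run in parallel.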

The nature of experiment [6]: BSK_3C_Proliferation: Cell Proliferation Assessment in the BioMAP Diversity Plus: 3C Assay (AID 2283006).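 On AC50: potency may reflect either rise or fall in cell number versus DMSO.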 As to conditions: primary human endothelial cells (HUVEC). The essentials:
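Proliferation as total protein: sulforhodamine B (0.1%) stain of TCA-fixed subconfluent human umbilical vein endothelial cells, absorbance 560 nm, 48 h after dosing. Activity fitted in both directions against DMSO baseline.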

Read-out in experiment [7]: E-selectin (Homo sapiens) (UniProt P16581)
In words: BSK_3C_Eselectin: BioMAP Diversity Plus: 3C Assay for Eselectin Biomarker Activity (AID 2283015).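 On outcome: cell surface E-selectin protein quantified by ELISA 24 h after dosing.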 As to conditions: primary human endothelial cells (HUVEC); actives raise or lower the signal. The essentials:
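Endpoint derived by bidirectional fitting against DMSO vehicle; signal is ELISA-detected E-selectin from primary HUVEC at 24 h post-dosing, with parallel SRB staining (0.1% SRB, 560 nm) flagging cytotoxicity.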

Read-out in experiment [8]: Interleukin-1 alpha (IL1a), IL1A (gene 3552)
In words: BSK_BE3C_IL1a: BioMAP Diversity Plus: BE3C Assay for Interleukin-1 alpha (IL1a) Biomarker Activity (AID 2283016). As to conditions: primary human bronchial epithelial cells; actives raise or lower the signal. The essentials:
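IL-1a measured by ELISA after 24 h treatment of human primary bronchial epithelial cells, with gain or loss of signal fitted versus DMSO. Parallel cultures stained with SRB gauge overt cytotoxicity.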

Read-out in experiment [9]: Monocyte Chemoattractant Protein-1 (MCP1), CCL2 (gene 6347)
Kind of experiment: BSK_3C_MCP1: BioMAP Diversity Plus: 3C Assay for Monocyte Chemoattractant Protein-1 (MCP1) Biomarker Activity (AID 2283017). As to conditions: primary human endothelial cells (HUVEC); actives raise or lower the signal. In a few lines:
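Using human vascular primary endothelium, researchers measured MCP-1 by ELISA 24 h after treatment, with DMSO serving as negative control for bidirectional fitting.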

Read-out in experiment [10]: Monocyte Chemoattractant Protein-1 (MCP1), CCL2 (gene 6347)
Kind of experiment: BSK_4H_MCP1: BioMAP Diversity Plus: 4H Assay for Monocyte Chemoattractant Protein-1 (MCP1) Biomarker Activity (AID 2283018). As to conditions: primary human endothelial cells (HUVEC); actives raise or lower the signal. In a few lines: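 ELISA of MCP-1 (CCL2) 24 h after chemical dosing of HUVEC in the BioMAP 4H system. Gain or loss versus DMSO fitted; parallel SRB staining (560 nm) tracked overt cytotoxicity.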

Read-out in experiment [11]: Interleukin-8 (IL8), CXCL8 (gene 3576)
Kind of experiment: BSK_3C_IL8: BioMAP Diversity Plus: 3C Assay for Interleukin-8 (IL8) Biomarker Activity (AID 2283020). As to conditions: primary human endothelial cells (HUVEC); actives raise or lower the signal. In a few lines: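 IL-8 was measured by ELISA in HUVEC cultures 24 h after chemical dosing, with gain or loss of signal fitted relative to DMSO. Parallel SRB total-protein staining tracked overt cytotoxicity.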

Read-out in experiment [12]: Monokine induced gamma interferon (MIG), CXCL9 (gene 4283)
In words: BSK_3C_MIG: BioMAP Diversity Plus: 3C Assay for Monokine induced gamma interferon (MIG) Biomarker Activity (AID 2283021).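 On AC50: MIG protein level measured by immunoassay in the treated endothelial cultures.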 As to conditions: primary human endothelial cells (HUVEC); actives raise or lower the signal. In a few lines: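 ELISA measurement of MIG in human umbilical vein endothelial cells 24 h after treatment. Cytotoxicity tracked by SRB staining in parallel cultures; gain or loss of signal fitted relative to DMSO.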

Experiment [13] in a line: BSK_3C_SRB: Viability Assessment in the BioMAP Diversity Plus: 3C Assay (AID 2283023).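 Further: cells read 24 h after compound dosing; fitted both ways against DMSO so a hit may be signal rise or drop.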 As to conditions: primary human endothelial cells (HUVEC). The essentials:
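Overt cytotoxicity is gauged in parallel confluent HUVEC cultures by SRB total-protein staining at the time of biomarker measurement, 24 h after dosing. Gain or loss of signal is fitted versus DMSO.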

Read-out in experiment [14]: Matrix Metallopeptidase 1 (MMP1), MMP1 (gene 4312)
Kind of experiment: BSK_hDFCGF_MMP1: BioMAP Diversity Plus: hDFCGF Assay for Matrix Metallopeptidase 1 (MMP1) Biomarker Activity (AID 2283064). As to conditions: primary human foreskin fibroblasts; actives raise or lower the signal. The essentials: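 MMP1 levels quantified by ELISA 24 h after dosing human dermal fibroblast cultures, with parallel SRB total-protein staining for overt cytotoxicity. Data fitted in both directions against DMSO baseline.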

Read-out in experiment [15]: E-selectin (Homo sapiens) (UniProt P16581)
In words: BSK_SAg_Eselectin: BioMAP Diversity Plus: SAg Assay for Eselectin Biomarker Activity (AID 2283091). As to conditions: primary human HUVEC with PBMC; actives raise or lower the signal. In a few lines:
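Endpoint values derive from bidirectional fitting relative to DMSO, using ELISA-measured E-selectin in a human vascular co-culture (umbilical vein endothelium plus PBMC) sampled 24 h after dosing.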

Experiment [16] in a line: BSK_SAg_PBMCCytotoxicity: PBMC Cytotoxicity Assessment in the BioMAP Diversity Plus: SAg Assay (AID 2283093).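 Further: PBMC viability measured as Alamar Blue reduction fluorescence at 546/580 nm; fitted both ways against DMSO so a hit may be loss or gain of signal.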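 On AC50: PBMC superantigen activated with SEB plus TSST-1 one hour after compound addition.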 As to conditions: primary human HUVEC with PBMC. The essentials:
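Alamar Blue reduction (6 h, ex/em 546/580 nm) read after 90 h culture of PBMC pre-dosed 1 h then stimulated with SEB plus TSST-1, 20 ng/mL each. Gain or loss of signal fitted relative to DMSO.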

Read-out in experiment [17]: Interleukin-8 (IL8), CXCL8 (gene 3576)
In words: BSK_SAg_IL8: BioMAP Diversity Plus: SAg Assay for Interleukin-8 (IL8) Biomarker Activity (AID 2283094). As to conditions: primary human HUVEC with PBMC; actives raise or lower the signal. The essentials: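 ELISA readout of IL-8 from a superantigen-activated endothelial/PBMC primary human co-culture, taken 24 h post-dosing and fitted in both directions against DMSO; parallel SRB total-protein staining flags overt cytotoxicity.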

Experiment [18] concerns the target human Retinoic Acid Receptor beta (RARb), RARB (gene 5915) (UniProt P10826). In words: ATG_RARb_TRANS: Attagene TRANS-FACTORIAL HepG2 Assay for human Retinoic Acid Receptor beta (AID 2283004; active means hit-call score of the fitted dose curve at least 0.9, where 1 is the maximum). In a few lines:
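Fluorescent capillary-electrophoresis detection of GAL4-UAS reporter mRNA defines the endpoint, with induction over DMSO-treated wells scored as activity. Transiently transfected human hepatoma HepG2 cells expressing exogenous NR–Gal4 proteins are exposed to test chemicals for 24 h.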

The target of experiment [19] is Peroxisome proliferator-activated receptor gamma (Homo sapiens) (UniProt P37231). Kind of experiment: OT_PPARg_PPARgSRC1_0480: Odyssey Thera (OT) 8-hour Protein-Complementation Assay for Peroxisome Proliferator-activated Receptor Gamma / SRC-1 Co-activator (AID 2283387; active means hit-call score of the fitted dose curve at least 0.9, where 1 is the maximum;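 further: nuclear to cytoplasmic split Venus YFP fluorescence ratio reporting PPARg SRC-1 interaction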). In a few lines: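 Read-out: 488 nm N/C fluorescence ratio from complemented Venus YFP fragments, ≥350 cells per image, gain-of-signal fitted against DMSO baseline. Fusions of PPARg/SRC-1 with IFP1/IFP2 expressed transiently in HEK293T; compounds applied 8 h.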

Experiment [20] shares this target. Kind of experiment: OT_PPARg_PPARgSRC1_1440: Odyssey Thera (OT) 24-hour Protein-Complementation Assay for Peroxisome Proliferator-activated Receptor Gamma/ SRC-1 Co-activator (AID 2283388; active means hit-call score of the fitted dose curve at least 0.9, where 1 is the maximum;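 further: nuclear to cytoplasmic ratio of reconstituted Venus YFP fluorescence in fixed imaged cells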). The essentials: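 Cells carrying the PPARg/SRC-1 fragment-complementation reporter receive compound for 24 hours, are fixed and counterstained with Draq5, then imaged. Increased nuclear relative to cytoplasmic YFP fluorescence above DMSO baseline indicates binding activity.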

Inconclusive results are not listed. Activity calls are given as the source filed them. How the source made its calls, unless noted: active means hit-call score of the fitted dose curve at least 0.9, where 1 is the maximum; inactive means score below 0.9.

E-selectin (Homo sapiens), sequence (P16581 whole entry, looked up): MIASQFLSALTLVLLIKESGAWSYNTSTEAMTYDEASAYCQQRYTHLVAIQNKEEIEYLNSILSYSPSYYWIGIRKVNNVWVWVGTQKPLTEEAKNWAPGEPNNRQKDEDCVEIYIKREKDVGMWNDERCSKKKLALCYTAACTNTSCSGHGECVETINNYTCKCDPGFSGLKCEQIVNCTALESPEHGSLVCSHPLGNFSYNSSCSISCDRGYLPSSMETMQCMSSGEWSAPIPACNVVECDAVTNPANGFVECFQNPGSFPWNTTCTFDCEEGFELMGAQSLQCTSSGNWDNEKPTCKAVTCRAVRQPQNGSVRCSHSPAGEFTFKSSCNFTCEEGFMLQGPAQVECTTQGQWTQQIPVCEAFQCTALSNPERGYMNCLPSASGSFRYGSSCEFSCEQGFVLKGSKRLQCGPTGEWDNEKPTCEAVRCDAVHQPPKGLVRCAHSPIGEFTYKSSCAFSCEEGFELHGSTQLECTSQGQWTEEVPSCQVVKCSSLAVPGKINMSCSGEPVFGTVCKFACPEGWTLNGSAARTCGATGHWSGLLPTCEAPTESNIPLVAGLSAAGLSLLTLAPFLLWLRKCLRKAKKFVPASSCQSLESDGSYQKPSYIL
human Retinoic Acid Receptor beta (RARb), RARB (gene 5915), sequence (P10826 whole entry, looked up, the tested form may be a part): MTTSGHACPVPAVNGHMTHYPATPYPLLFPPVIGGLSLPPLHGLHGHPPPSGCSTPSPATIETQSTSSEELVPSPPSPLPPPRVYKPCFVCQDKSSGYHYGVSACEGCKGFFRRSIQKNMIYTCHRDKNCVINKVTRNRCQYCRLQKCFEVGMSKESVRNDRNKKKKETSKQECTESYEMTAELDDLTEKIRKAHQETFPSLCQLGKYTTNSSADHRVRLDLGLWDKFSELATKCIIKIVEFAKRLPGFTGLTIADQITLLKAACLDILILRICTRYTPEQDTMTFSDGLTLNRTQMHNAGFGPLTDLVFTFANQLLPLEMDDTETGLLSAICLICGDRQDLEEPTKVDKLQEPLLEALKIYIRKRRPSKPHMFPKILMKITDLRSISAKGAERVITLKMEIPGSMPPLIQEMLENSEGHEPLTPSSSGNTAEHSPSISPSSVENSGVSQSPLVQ
Peroxisome proliferator-activated receptor gamma (Homo sapiens), sequence (P37231 whole entry, looked up, the tested form may be a part): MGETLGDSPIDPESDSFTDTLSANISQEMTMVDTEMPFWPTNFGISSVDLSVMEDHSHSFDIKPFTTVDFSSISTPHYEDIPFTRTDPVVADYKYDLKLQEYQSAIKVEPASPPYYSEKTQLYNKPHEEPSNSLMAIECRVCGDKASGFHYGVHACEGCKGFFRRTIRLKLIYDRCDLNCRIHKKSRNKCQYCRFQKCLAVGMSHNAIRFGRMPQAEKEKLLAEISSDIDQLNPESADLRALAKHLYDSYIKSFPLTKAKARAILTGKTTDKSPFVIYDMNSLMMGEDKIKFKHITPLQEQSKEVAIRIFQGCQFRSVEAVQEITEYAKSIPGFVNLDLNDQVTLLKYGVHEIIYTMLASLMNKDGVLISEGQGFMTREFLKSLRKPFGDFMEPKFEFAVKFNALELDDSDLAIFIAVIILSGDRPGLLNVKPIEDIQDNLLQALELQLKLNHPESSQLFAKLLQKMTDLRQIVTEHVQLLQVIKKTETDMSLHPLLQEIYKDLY

On to `CN(C)c1ccc(C(c2ccccc2)c2ccc(N(C)C)cc2)cc1`, for which the AC50 in [1] is 2 µM (active); in [3] it was 20 µM (active); in experiment [4] it was 8.42 µM (active); in [6] it was 2.81 µM (active); in experiment [7], 3.29 µM (active); in experiment [8] it was 5.43 µM (active). In addition, the AC50 was 11.9 µM (active) in experiment [9]; 4.5 µM (active) in experiment [10]; 5.43 µM (active) in experiment [11]; 9.62 µM (active) in experiment [13]; 11.3 µM (active) in experiment [15]; 8.09 µM (active) in experiment [17]. Besides, the result in experiment [2], in experiment [5], in [12], in experiment [14] and in experiment [16] was inactive.
With `CCCCCCC1CCC(=O)O1` (centres undefined), the call in [18], in [19] and in experiment [20] was inactive.
Take `CN1CCCC1`: in [18], the result was inactive.
Consider `CN(C)CCC(c1ccc(Cl)cc1)c1ccccn1` (centres undefined), for which the result in [1], in experiment [2], in experiment [3], in [4], in experiment [5] and in experiment [6] was inactive. In addition, the outcome in experiment [7], in [8], in [9], in [11], in [12] and in experiment [13] was inactive. The result in experiment [14], in experiment [15], in experiment [16] and in experiment [17] was inactive. For the same molecule, the AC50 in [10] was 12 µM (active).
Regarding `CCCOCCC`, the molecule was classed as inactive in experiment [18].
`C=C1CC[C@H]2C[C@@H]1C2(C)C`: the outcome in [18], in [19] and in [20] was inactive.
With `O=C(OCc1ccccc1)c1ccccc1`, the molecule was called inactive in experiment [19] and in experiment [20].
In the case of `CCCCCCCCCCC1CO1` (centres undefined), the AC50 in experiment [1] is 30.8 µM (active); in [2], 33.7 µM (active); in [3], 34.8 µM (active); in experiment [4], 36.9 µM (active); in experiment [5], 36.2 µM (active); in [6], 14.7 µM (active). Also, the AC50 is 34.8 µM (active) in experiment [7]; 31.5 µM (active) in experiment [8]; 31 µM (active) in experiment [9]; 33.8 µM (active) in experiment [10]; 32.8 µM (active) in experiment [11]; 34.4 µM (active) in [12]. Besides, the AC50 was 35.2 µM (active) in [13], 20 µM (active) in experiment [14], 20 µM (active) in experiment [15] and 29.5 µM (active) in [16]. The outcome in experiment [17] was inactive.
As for `Cc1cc(-n2nc3ccc(Cl)cc3n2)c(O)c(C(C)(C)C)c1`, the result in experiment [1], in experiment [2], in [3], in experiment [4], in experiment [5] and in experiment [18] was inactive. Further, the outcome in experiment [6], in experiment [7], in [8], in [9], in experiment [10] and in experiment [11] was inactive. Also, the result in experiment [12], in experiment [14], in [15], in [16] and in experiment [17] was inactive. Also, the AC50 in experiment [13] is 0.342 µM (active).

The term AC50 denotes the concentration giving half of the maximal activity seen.

The values above are taken from PubChem BioAssay (EPA / NIEHS).
